The full data set covers some 7,900 targets. This sample favours those with a hit. About 0.6% of all pairs of compound and target were hits. Values without a mark were called inactive.
Tests used:
Assay in all cases: log2 fold change, soluble protein after heating vs DMSO (PISA); higher = thermal stabilisation; K562 cells, 10 uM, 30 min; active = over 0.2 and 3.5 SD of the protein, either way, in both replicates (recomputed)
erlotinib = compound: C#Cc1cccc(Nc2ncnc3cc(OCCOC)c(OCCOC)cc23)c1 [erlotinib]
Summary of the method: (§1)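 K562 cells at 2×10^6 cells/mL were treated with 10 μM compound for 30 min. Aliquots were heated for 3 min across 48°C-58°C, pooled, and extracted in PBS with 0.5% NP-40 at 4°C; soluble protein was the supernatant after 21,000xg for 90 min. Soluble protein was quantified by TMTpro 16plex LC-MS/MS with channel sums equalised, and reported as log2 fold change in thermal stability against DMSO controls, with values from duplicates.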

[1] = compound: C/C(=N\NC(=O)C1=CC(=CC=C1)S(=O)(=O)N2CCOCC2)/C3=C(C=CC(=C3)Cl)O
Summary of the method: as §1

[2] = compound: C1=CC(=C(C=C1Cl)C2=NC3=NC=CN=C3C(=N2)NC4=CC=NC=C4)F
Summary of the method: as §1

[3] = compound: C1=CC(=CC=C1C2=NC3=C(N2)C=C(C=C3)C(=O)N)OC4=CC=C(C=C4)Cl
Summary of the method: as §1

[4] = compound: C1=CC2=C(C=CC(=C2)/C=C\3/C(=O)NC(=NCC4=CC=CS4)S3)N=C1
Summary of the method: as §1

[5] = compound: C1=CC2=NC=CN=C2C=C1/C=C/3\C(=O)NC(=O)S3
Summary of the method: as §1

[6] = compound: C1=CC=C(C=C1)C2=NC(=C(N2)C3=CC=NC=C3)C4=CC(=C(C=C4)Cl)O
Summary of the method: as §1

[7] = compound: C1=CC=C2C(=C1)C3=NNC4=CC=CC(=C43)C2=O
Summary of the method: as §1

[8] = compound: C1CCN(C1)C(=O)NC2=CC=CC(=C2)NC3=NC=C(C(=N3)NCCC4=CN=CN4)Br
Summary of the method: as §1

[9] = compound: C1CN(CCC1(CC2=CC=C(C=C2)Cl)N)C3=NC=NC4=C3C=CN4
Summary of the method: as §1

IRAK-1-4 Inhibitor I = compound: C1COCCN1CCN2C3=CC=CC=C3N=C2NC(=O)C4=CC(=CC=C4)[N+](=O)[O-] [IRAK-1-4 Inhibitor I]
Summary of the method: as §1

ibrutinib = compound: C=CC(=O)N1CCC[C@@H](n2nc(-c3ccc(Oc4ccccc4)cc3)c3c(N)ncnc32)C1 [ibrutinib]
Summary of the method: as §1

[10] = compound: CC(=O)c1cnc2ccc(-c3cc(Cl)c(O)c(Cl)c3)nc2c1N[C@H]1CC[C@H](CN(C)C)CC1
Summary of the method: as §1

ralimetinib = compound: CC(C)(C)Cn1c(N)nc2ccc(-c3[nH]c(C(C)(C)C)nc3-c3ccc(F)cc3)nc21 [ralimetinib]
Summary of the method: as §1

[11] = compound: CC(C)(O)CC(=O)NCCn1ccc2ncnc(Nc3ccc(Oc4cccc(C(F)(F)F)c4)c(Cl)c3)c21
Summary of the method: as §1

[12] = compound: CC(C)C1=C2N=C(C=C(N2N=C1)NCC3=CC=CC=C3)NCCCCCCN
Summary of the method: as §1

[13] = compound: CC(C)C[C@@H](C=O)NC(=O)[C@H](CC(C)C)NC(=O)[C@H](CC(C)C)NC(=O)OCc1ccccc1
Summary of the method: as §1

pinometostat = compound: CC(C)N(C[C@H]1O[C@@H](n2cnc3c(N)ncnc32)[C@H](O)[C@@H]1O)[C@H]1C[C@@H](CCc2nc3cc(C(C)(C)C)ccc3[nH]2)C1 [pinometostat]
Summary of the method: as §1

[14] = compound: CC1=C(C(CC(=O)N1)C2=CC=C(C=C2)C(F)(F)F)C(=O)NC3=C(C=C4C(=C3)C=NN4)F
Summary of the method: as §1

[15] = compound: CC1=C(C2=C(C=C1)C(=O)C3=CC=CC=C3N2CCCN)C
Summary of the method: as §1

Chain of UniProt Q14849 (Q14849 whole entry, looked up): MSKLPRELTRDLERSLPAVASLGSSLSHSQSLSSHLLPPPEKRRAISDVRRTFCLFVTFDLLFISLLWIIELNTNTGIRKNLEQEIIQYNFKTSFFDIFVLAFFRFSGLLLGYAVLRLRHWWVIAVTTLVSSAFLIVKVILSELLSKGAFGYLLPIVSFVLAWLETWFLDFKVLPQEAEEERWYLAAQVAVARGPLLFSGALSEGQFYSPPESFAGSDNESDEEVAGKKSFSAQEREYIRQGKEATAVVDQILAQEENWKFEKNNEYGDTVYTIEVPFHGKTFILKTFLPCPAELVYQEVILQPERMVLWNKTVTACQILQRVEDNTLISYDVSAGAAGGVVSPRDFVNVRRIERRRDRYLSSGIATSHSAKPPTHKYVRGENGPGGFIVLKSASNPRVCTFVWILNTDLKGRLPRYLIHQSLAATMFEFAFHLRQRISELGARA
Chain of UniProt Q8NBW4 (Q8NBW4 whole entry, looked up): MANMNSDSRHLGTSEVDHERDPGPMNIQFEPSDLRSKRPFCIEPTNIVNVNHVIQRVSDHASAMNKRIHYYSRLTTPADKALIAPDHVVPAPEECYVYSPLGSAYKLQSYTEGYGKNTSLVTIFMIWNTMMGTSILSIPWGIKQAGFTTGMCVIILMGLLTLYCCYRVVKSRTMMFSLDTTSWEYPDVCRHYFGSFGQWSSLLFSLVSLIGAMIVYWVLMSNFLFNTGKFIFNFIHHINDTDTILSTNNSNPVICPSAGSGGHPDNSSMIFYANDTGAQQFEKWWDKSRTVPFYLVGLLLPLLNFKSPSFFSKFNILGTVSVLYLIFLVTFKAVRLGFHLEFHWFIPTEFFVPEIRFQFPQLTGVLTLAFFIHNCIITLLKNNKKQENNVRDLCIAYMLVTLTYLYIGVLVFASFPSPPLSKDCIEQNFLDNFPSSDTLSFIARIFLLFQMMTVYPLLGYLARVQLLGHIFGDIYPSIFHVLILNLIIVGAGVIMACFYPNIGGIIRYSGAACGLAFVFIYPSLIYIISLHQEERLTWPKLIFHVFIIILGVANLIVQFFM
Chain of UniProt Q01130 (Q01130 whole entry, looked up): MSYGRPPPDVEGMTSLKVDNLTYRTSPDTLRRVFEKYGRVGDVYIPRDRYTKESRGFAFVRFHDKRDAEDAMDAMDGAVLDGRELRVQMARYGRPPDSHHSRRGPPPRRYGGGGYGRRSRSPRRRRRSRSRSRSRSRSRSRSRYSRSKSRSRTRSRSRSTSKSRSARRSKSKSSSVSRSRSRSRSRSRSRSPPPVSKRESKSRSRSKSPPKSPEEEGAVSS
Chain of UniProt Q9NZD8 (Q9NZD8 whole entry, looked up): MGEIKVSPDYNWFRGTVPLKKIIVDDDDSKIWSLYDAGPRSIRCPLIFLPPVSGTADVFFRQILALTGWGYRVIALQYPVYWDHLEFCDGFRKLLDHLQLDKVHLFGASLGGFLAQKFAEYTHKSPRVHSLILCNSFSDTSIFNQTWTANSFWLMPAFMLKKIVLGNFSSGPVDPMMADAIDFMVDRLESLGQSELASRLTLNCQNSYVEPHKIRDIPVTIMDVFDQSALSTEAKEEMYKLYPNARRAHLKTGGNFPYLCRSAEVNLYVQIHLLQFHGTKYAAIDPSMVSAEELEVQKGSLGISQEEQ
Chain of UniProt Q9UDY2 (Q9UDY2 whole entry, looked up): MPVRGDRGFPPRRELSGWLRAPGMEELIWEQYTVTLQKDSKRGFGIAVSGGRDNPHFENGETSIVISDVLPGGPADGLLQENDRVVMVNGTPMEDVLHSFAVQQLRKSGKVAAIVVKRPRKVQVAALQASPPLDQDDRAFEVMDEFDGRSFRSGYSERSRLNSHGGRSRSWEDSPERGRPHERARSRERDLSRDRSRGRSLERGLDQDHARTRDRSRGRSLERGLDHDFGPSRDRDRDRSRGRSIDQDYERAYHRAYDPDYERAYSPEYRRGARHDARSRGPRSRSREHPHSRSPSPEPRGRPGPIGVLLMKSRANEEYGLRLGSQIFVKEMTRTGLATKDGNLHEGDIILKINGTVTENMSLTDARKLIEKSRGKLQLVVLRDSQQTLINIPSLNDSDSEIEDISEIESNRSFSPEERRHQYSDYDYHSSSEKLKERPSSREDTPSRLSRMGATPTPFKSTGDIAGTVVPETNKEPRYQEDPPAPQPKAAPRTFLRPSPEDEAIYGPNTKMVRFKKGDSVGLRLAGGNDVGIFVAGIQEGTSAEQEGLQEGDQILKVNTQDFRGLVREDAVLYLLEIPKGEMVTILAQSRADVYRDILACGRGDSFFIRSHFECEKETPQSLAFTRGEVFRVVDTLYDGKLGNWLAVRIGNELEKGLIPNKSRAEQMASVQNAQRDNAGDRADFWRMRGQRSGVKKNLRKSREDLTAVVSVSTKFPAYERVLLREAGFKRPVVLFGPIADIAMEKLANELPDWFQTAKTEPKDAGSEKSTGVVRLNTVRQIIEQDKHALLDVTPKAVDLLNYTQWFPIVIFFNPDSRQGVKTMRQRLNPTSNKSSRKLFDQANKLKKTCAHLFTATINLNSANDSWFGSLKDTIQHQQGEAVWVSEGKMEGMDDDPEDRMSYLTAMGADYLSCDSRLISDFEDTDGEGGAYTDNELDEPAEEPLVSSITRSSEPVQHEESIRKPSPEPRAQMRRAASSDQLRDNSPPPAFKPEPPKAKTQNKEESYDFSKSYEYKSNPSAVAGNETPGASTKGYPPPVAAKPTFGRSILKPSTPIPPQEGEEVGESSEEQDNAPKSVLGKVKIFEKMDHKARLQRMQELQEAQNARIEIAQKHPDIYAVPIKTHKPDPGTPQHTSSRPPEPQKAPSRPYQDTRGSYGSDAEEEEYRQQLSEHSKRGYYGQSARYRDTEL
Chain of UniProt O95926 (O95926 whole entry, looked up): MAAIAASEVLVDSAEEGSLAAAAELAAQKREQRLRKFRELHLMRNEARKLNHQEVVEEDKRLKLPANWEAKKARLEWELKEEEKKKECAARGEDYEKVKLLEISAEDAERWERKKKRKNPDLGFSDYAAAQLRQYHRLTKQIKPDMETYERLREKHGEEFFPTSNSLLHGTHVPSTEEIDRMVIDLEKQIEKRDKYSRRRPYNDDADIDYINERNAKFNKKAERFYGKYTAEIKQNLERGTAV
Chain of UniProt Q96CQ1 (Q96CQ1 whole entry, looked up): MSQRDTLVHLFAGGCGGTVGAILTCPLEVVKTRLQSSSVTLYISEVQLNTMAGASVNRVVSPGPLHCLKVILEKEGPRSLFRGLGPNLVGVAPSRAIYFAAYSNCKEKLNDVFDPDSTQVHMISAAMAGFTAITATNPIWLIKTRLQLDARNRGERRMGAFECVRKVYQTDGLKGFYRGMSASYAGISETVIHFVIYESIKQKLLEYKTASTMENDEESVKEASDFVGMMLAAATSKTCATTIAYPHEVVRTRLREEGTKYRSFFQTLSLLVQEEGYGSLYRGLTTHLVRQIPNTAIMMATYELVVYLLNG

| Target | log2 fold change (erlotinib) | log2 fold change [1] | log2 fold change [2] | log2 fold change [3] | log2 fold change [4] | log2 fold change [5] | log2 fold change [6] | log2 fold change [7] | log2 fold change [8] | log2 fold change [9] | log2 fold change (IRAK-1-4 Inhibitor I) | log2 fold change (ibrutinib) | log2 fold change [10] | log2 fold change (ralimetinib) | log2 fold change [11] | log2 fold change [12] | log2 fold change [13] | log2 fold change (pinometostat) | log2 fold change [14] | log2 fold change [15] |
| --- | --- | --- | --- | --- | --- | --- | --- | --- | --- | --- | --- | --- | --- | --- | --- | --- | --- | --- | --- | --- |
| SLC38A9 (UniProt Q8NBW4) | 0.008 | -0.023 | -0.018 | 0.02 | 0.046 | 0.063 | -0.071 | -0.011 | -0.042 | 0.055 | -0.028 | -0.005 | -0.019 | 0 | 0.089 | -0.368 (active) | 0.049 | -0.023 | 0.023 | -0.1 |
| SLIRP (UniProt Q9GZT3) | 0.019 | 0.205 | 0.27 | -0.014 | 0.067 | 0.093 | 0.023 | -0.187 | -0.013 | -0.028 | 0.004 | 0.035 | -0.192 | -0.027 | -0.239 | -0.02 | 0.393 (active) | -0.016 | 0.088 | -0.342 |
| SYF2 (UniProt O95926) | -0.042 | -0.054 | -0.052 | 0.05 | -0.054 | 0.069 | 0.023 | -0.097 | -0.024 | 0.122 | -0.063 | 0.056 | 0.411 (active) | -0.019 | 0.049 | 0.327 | 0.199 | 0.072 | 0.023 | 0.382 (active) |
| SRSF2 (UniProt Q01130) | -0.003 | -0.034 | -0.13 | 0.02 | -0.029 | -0.032 | -0.038 | -0.032 | 0.041 | -0.027 | -0.069 | 0.016 | -0.073 | 0.01 | 0.055 | 0.03 | 0.09 | 0.022 | 0.02 | -0.02 |
| TJP2 isoform 7 (UniProt Q9UDY2) | 0.116 | 0.06 | -0.042 | 0.006 | 0.029 | -0.201 | 0.008 | -0.006 | -0.08 | 0.001 | 0.004 | -0.004 | -0.437 (active) | 0.032 | -0.061 | -0.107 | 0.068 | 0.003 | 0.017 | 0.05 |
| STARD3 (UniProt Q14849) | -0.073 | 0.133 | -0.05 | 0.022 | -0.095 | 0.058 | -0.028 | 0.197 | 0.059 | 0.04 | -0.075 | 0.23 | -0.033 | 0.033 | -0.075 | -0.429 (active) | 0.122 | 0 | 0.222 | -0.044 |
| SPG21 (UniProt Q9NZD8) | 0.014 | 0.075 | -0.08 | 0.021 | -0.045 | 0.054 | 0.103 | 0.083 | -0.032 | 0.012 | -0.042 | -0.167 | -0.046 | 0.014 | 0.043 | -0.007 | 0.021 | 0.019 | -0.062 | 0.072 |
| SLC25A36 (UniProt Q96CQ1) | -0.077 | 0.008 | -0.083 | 0.003 | 0.031 | 0.102 | -0.104 | -0.034 | 0.053 | 0.068 | 0.048 | 0.066 | 0.029 | 0.019 | -0.167 | -0.03 | 0.007 | 0.01 | 0.108 | 0.012 |

Source: the supplement of paper PMC10849652
